# According to PubChem BioAssay (NCI):
# The panel holds about 79,000 compounds, 15% with a hit somewhere; the sample as a whole holds those more often. A number with no mark means an inactive call. Active and inactive are the calls of the source. No stated cut-off is given here; in the data, active means growth inhibition above about 70%; inactive means the rest.
# Columns and labels:
# [1] = NCI Yeast Anticancer Drug Screen. Data for the rad52 strain (AID 147);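 further: 0% = growth of vehicle-treated control cultures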; details: S. cerevisiae rad52 mutant growth inhibition, hits give high values
# How it was run: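 Read-out: growth inhibition versus vehicle-treated controls. Cells were a DNA repair-deficient yeast strain treated with compounds.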
# [2] = NCI Yeast Anticancer Drug Screen. Data for the wt1 strain (AID 149);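 further: 0% = growth of vehicle-treated wt1 cultures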; details: S. cerevisiae wt1 strain (SPY 50644) growth inhibition, hits give high values
# How it was run: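 Measured: growth of wt1 yeast under compound versus vehicle treatment, reported as inhibition.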
# [3] = NCI Yeast Anticancer Drug Screen. Data for the rad50EPP+ strain (AID 151);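 further: 0% = growth of vehicle-treated control cultures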; details: S. cerevisiae rad50 mutant strain, hits give high values
# How it was run: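 Growth inhibition read against vehicle controls in rad50EPP+ yeast, a strain altered in DNA damage repair, after compound exposure.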
# [4] = NCI Yeast Anticancer Drug Screen. Data for the mgt1 strain (AID 153); details: S. cerevisiae mgt1 mutant growth inhibition, hits give high values
# How it was run: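 mgt1 yeast grown with test compound; read-out is growth inhibition versus vehicle-treated cultures.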
# [5] = NCI Yeast Anticancer Drug Screen. Data for the rad50 strain (AID 155);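 further: 0% = growth of vehicle-only cultures of the same strain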; details: S. cerevisiae rad50 strain growth inhibition, hits give high values
# How it was run: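 Growth of the mutant yeast was measured after compound exposure and referenced to vehicle-treated cultures.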
# [6] = NCI Yeast Anticancer Drug Screen. Data for the mec2-1 strain (AID 157); details: S. cerevisiae mec2-1 strain, hits give high values
# How it was run: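 Yeast mec2-1 mutant treated with compound. Readout: growth inhibition vs vehicle controls.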
# [7] = NCI Yeast Anticancer Drug Screen. Data for the rad14 strain (AID 159);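 further: 0% = growth of vehicle-treated control cultures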; details: S. cerevisiae rad14 strain growth inhibition, hits give high values
# How it was run: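 Here, inhibition of yeast growth was measured after compound exposure, using a strain with a genetic defect in DNA damage repair and vehicle-treated cultures as the reference.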
# [8] = NCI Yeast Anticancer Drug Screen. Data for the sgs1 mgt1 strain (AID 161);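 further: 0% = growth of cultures given vehicle only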; details: S. cerevisiae sgs1 mgt1 strain, hits give high values
# How it was run: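 Genetically altered yeast, compound exposure, growth inhibition relative to vehicle.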
# [9] = NCI Yeast Anticancer Drug Screen. Data for the CLN2oe strain (AID 163);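 further: 0% = growth of vehicle-only control cultures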; details: S. cerevisiae CLN2oe strain, hits give high values
# How it was run: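 Read-out: yeast growth inhibition, expressed relative to vehicle-only controls. The strain bears an engineered cell-cycle alteration.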
# [10] = NCI Yeast Anticancer Drug Screen. Data for the cln2 rad14 strain (AID 165);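 further: 0% = growth equal to vehicle treated cultures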; details: S. cerevisiae cln2 rad14 strain, hits give high values
# How it was run: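 cln2 rad14 yeast strain; compound exposure; growth inhibition read vs vehicle controls.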
# [11] = NCI Yeast Anticancer Drug Screen. Data for the bub3 strain (AID 167); details: S. cerevisiae bub3 mutant strain, hits give high values
# How it was run: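 Whole-cell yeast assay. The mutant strain was incubated with compounds, and growth inhibition was determined by comparison with vehicle-treated cells.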
# [12] = NCI Yeast Anticancer Drug Screen. Data for the wt2 strain (AID 169);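 further: 0% = growth of vehicle-treated yeast cultures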; details: S. cerevisiae wt2 strain growth inhibition, hits give high values
# How it was run: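 Read-out: growth inhibition versus vehicle-treated control cultures after compound exposure of the yeast strain.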
# [13] = NCI Yeast Anticancer Drug Screen. Data for the mlh1 strain (AID 171);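 further: 0% = growth of vehicle-treated control cultures of the same strain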; details: S. cerevisiae mlh1 strain growth inhibition, hits give high values
# How it was run: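 Read-out: growth inhibition versus vehicle controls. Strain: engineered yeast with a defined DNA repair or cell cycle defect, compound-treated.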
# [14] = NCI Yeast Anticancer Drug Screen. Data for the sgs1 strain (AID 173);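 further: 0% = growth of vehicle-only control cultures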; details: S. cerevisiae sgs1 mutant, hits give high values
# How it was run: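 Read-out: yeast growth inhibition relative to vehicle controls, following compound exposure of a strain with a defined DNA repair/cell cycle alteration.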
# [15] = NCI Yeast Anticancer Drug Screen. Data for the mlh1 rad18 strain (AID 175); details: S. cerevisiae mlh1 rad18 strain growth inhibition, hits give high values
# How it was run: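 Yeast w/ defined DNA-repair lesions; compound exposure; growth vs vehicle controls → % inhibition.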
# [16] = NCI Yeast Anticancer Drug Screen. Data for the rad18 strain (AID 177); details: S. cerevisiae rad18 mutant growth inhibition, hits give high values
# How it was run: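 Readout: growth inhibition vs vehicle controls. Cells: genetically altered yeast strain, DNA repair defect.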
# [17] = at 5.0 µM (retest, dose inferred, filed as 0.5)
# [18] = at 50.0 µM (retest, dose inferred, filed as 5.0)
compound,measurement,setting,value
Oc1ccc2nc3ccccc3nc2c1,growth inhibition,[1]; at 1.2 µM,-1%
same,growth inhibition,[1]; at 3.7 µM,4%
same,growth inhibition,[1]; at 11.0 µM,24%
same,growth inhibition,[1]; at 33.0 µM,64%
same,growth inhibition,[1]; at 100.0 µM,95% (active)
same,growth inhibition,[2]; at 1.2 µM,1%
same,growth inhibition,[2]; at 3.7 µM,6%
same,growth inhibition,[2]; at 11.0 µM,21%
same,growth inhibition,[2]; at 33.0 µM,26%
same,growth inhibition,[2]; at 100.0 µM,72% (active)
same,growth inhibition,[3]; at 1.2 µM,-1%
same,growth inhibition,[3]; at 3.7 µM,-2%
same,growth inhibition,[3]; at 11.0 µM,23%
same,growth inhibition,[3]; at 33.0 µM,77% (active)
same,growth inhibition,[3]; at 100.0 µM,96% (active)
same,growth inhibition,[4]; at 1.2 µM,-2%
same,growth inhibition,[4]; at 3.7 µM,-5%
same,growth inhibition,[4]; at 11.0 µM,10%
same,growth inhibition,[4]; at 33.0 µM,43%
same,growth inhibition,[4]; at 100.0 µM,80% (active)
same,growth inhibition,[5]; at 1.2 µM,2%
same,growth inhibition,[5]; at 3.7 µM,5%
same,growth inhibition,[5]; [17],9%
same,growth inhibition,[5]; at 11.0 µM,23%
same,growth inhibition,[5]; at 33.0 µM,68%
same,growth inhibition,[5]; [18],89% (active)
same,growth inhibition,[5]; at 50.0 µM,91.5% (active)
same,growth inhibition,[5]; at 100.0 µM,92% (active)
same,growth inhibition,[6]; at 1.2 µM,2%
same,growth inhibition,[6]; at 3.7 µM,7%
same,growth inhibition,[6]; [17],13%
same,growth inhibition,[6]; at 11.0 µM,24%
same,growth inhibition,[6]; at 33.0 µM,52%
same,growth inhibition,[6]; [18],58%
same,growth inhibition,[6]; at 50.0 µM,72.7% (active)
same,growth inhibition,[6]; at 100.0 µM,95% (active)
same,growth inhibition,[7]; at 1.2 µM,1%
same,growth inhibition,[7]; at 3.7 µM,5%
same,growth inhibition,[7]; at 11.0 µM,18%
same,growth inhibition,[7]; at 33.0 µM,31%
same,growth inhibition,[7]; at 100.0 µM,85% (active)
same,growth inhibition,[8]; [17],-3%
same,growth inhibition,[8]; [18],20%
same,growth inhibition,[8]; at 50.0 µM,48.5%
same,growth inhibition,[9]; at 1.2 µM,4%
same,growth inhibition,[9]; at 3.7 µM,2%
same,growth inhibition,[9]; at 11.0 µM,11%
same,growth inhibition,[9]; at 33.0 µM,22%
same,growth inhibition,[9]; at 100.0 µM,67%
same,growth inhibition,[10]; [17],19%
same,growth inhibition,[10]; [18],20%
same,growth inhibition,[10]; at 50.0 µM,65.5%
same,growth inhibition,[11]; at 1.2 µM,2%
same,growth inhibition,[11]; at 3.7 µM,5%
same,growth inhibition,[11]; [17],-8%
same,growth inhibition,[11]; at 11.0 µM,29%
same,growth inhibition,[11]; at 33.0 µM,46%
same,growth inhibition,[11]; [18],61%
same,growth inhibition,[11]; at 50.0 µM,88% (active)
same,growth inhibition,[11]; at 100.0 µM,82% (active)
same,growth inhibition,[12]; at 1.2 µM,-1%
same,growth inhibition,[12]; at 3.7 µM,4%
same,growth inhibition,[12]; at 11.0 µM,13%
same,growth inhibition,[12]; at 33.0 µM,27%
same,growth inhibition,[12]; at 100.0 µM,73% (active)
same,growth inhibition,[13]; at 1.2 µM,-3%
same,growth inhibition,[13]; at 3.7 µM,-2%
same,growth inhibition,[13]; at 11.0 µM,11%
same,growth inhibition,[13]; at 33.0 µM,27%
same,growth inhibition,[13]; at 100.0 µM,80% (active)
same,growth inhibition,[14]; at 1.2 µM,-2%
same,growth inhibition,[14]; at 3.7 µM,2%
same,growth inhibition,[14]; at 11.0 µM,18%
same,growth inhibition,[14]; at 33.0 µM,29%
same,growth inhibition,[14]; at 100.0 µM,84% (active)
same,growth inhibition,[15]; [17],35%
same,growth inhibition,[15]; [18],82% (active)
same,growth inhibition,[15]; at 50.0 µM,86.8% (active)
same,growth inhibition,[16]; at 1.2 µM,-3%
same,growth inhibition,[16]; at 3.7 µM,8%
same,growth inhibition,[16]; at 11.0 µM,15%
same,growth inhibition,[16]; at 33.0 µM,54%
same,growth inhibition,[16]; at 100.0 µM,91% (active)
